Measurements: PubChem BioAssay AID1347165 (National Center for Advancing Translational Sciences (NCATS), 2019)
In all, about 220,000 compounds went through this assay and about 5,700 (2.6%) were called active. Inconclusive results (about 18%) are left out. The call rests on the fitted dose curve; in most records, active means well fitted inhibition curve with a large enough effect; inconclusive means small, poorly fitted or top-dose-only effect; inactive means no such curve, though single readings can be large or run the other way. The list comes from a sample in which actives are over-represented; it also holds similar structures and randomly drawn compounds. Where a call stands in place of a potency, no number is given.

Molecular target: Lysine-specific demethylase 5B (Homo sapiens) (UniProt Q9UGL1)
Sequence (Q9UGL1 whole entry, looked up): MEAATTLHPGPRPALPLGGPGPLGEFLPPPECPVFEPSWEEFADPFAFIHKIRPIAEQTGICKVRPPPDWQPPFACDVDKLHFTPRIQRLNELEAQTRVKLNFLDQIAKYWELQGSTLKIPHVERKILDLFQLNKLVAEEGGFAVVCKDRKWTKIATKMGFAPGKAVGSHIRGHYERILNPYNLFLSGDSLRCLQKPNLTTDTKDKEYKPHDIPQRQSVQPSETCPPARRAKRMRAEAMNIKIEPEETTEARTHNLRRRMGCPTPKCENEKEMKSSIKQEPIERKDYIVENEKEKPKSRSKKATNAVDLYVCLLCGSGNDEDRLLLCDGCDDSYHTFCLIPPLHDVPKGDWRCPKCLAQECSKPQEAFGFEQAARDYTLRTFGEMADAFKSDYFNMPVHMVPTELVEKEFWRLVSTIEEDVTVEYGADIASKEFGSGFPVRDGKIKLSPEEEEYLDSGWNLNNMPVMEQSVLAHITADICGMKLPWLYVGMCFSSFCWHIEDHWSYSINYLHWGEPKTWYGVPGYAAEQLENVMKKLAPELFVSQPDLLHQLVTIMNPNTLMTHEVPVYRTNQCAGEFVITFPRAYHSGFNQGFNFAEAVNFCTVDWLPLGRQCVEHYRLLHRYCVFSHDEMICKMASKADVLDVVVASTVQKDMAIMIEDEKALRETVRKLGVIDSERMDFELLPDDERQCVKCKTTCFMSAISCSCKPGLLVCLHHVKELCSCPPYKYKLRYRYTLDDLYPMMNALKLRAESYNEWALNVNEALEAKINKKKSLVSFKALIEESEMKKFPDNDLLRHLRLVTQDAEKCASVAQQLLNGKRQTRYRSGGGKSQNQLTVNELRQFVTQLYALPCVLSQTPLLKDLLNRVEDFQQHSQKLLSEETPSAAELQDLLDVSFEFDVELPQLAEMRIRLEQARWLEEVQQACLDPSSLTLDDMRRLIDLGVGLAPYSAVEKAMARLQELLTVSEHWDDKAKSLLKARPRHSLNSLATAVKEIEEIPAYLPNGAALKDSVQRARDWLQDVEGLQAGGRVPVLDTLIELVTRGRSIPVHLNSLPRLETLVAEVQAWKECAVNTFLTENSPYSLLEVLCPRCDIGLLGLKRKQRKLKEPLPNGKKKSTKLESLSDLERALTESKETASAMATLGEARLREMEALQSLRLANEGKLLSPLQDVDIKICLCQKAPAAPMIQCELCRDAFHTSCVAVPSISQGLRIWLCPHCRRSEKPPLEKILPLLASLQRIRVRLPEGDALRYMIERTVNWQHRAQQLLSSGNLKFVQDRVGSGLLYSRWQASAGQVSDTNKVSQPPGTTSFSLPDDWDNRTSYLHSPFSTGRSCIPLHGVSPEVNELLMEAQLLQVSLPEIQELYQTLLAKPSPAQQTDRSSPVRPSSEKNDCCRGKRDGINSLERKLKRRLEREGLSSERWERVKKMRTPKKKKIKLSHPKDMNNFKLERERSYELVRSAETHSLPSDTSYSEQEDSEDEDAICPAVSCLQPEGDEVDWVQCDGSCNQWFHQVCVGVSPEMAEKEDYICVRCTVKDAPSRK
Assay: Primary screen for KDM5B Histone Demethylases FDH-coupled qHTS; further: nearly all actives have a fitted effect of over 70% in size
Details: FDH-coupled NADH fluorescence (FDH is formaldehyde dehydrogenase); series mostly up to 57.7 µM
From the text: Assay Submitter (PI): Qin Yan, Ph.D. (Yale University) and Xiaodong Cheng, Ph.D. (MD Anderson) This project was funded as part of the NCI NEXT Program and Chemical Biology Consortium (CBC) The histone demethylases, KDM5A and KDM5B catalyze the demethylation of lysine 4 on histone H3 (H3K4me3/2). They are overexpressed in a variety of cancers and have been implicated in cancer cell growth, metastasis, drug resistance, and tumor growth. KDM5A is amplified and overexpressed in breast and gastric cancer; and is translocated in leukemia. While KDM5B is highly expressed in human mammary tumors and breast cancer cell lines, but not in normal adult breast tissue. Moreover, knockdown of KDM5B leads to upregulation of tumor suppressor genes, including BRCA1. The goal of this project is to employ qHTS to identify selective small molecule inhibitors of KDM5A/B demethylase activity to better understand the role of KDM5 in cancer and to develop novel therapies. We employed an FDH-coupled assay previously reported by Sakurai et al. to monitor in vitro KDM5 demethylase activity. Compounds showing dose response inhibition are re-acquired, validated, and tested for non-specific interference with the formaldehyde dehydrogenase (FDH) counterscreen. True inhibitors are validated using an AlphaLisa secondary screen, which employs an H3K4(me2-1)-specific antibody to monitor demethylation of a biotin-tagged H3K4(me3) peptide substrate. Inhibitors are profiled against KDM4A and KDM6A AlphaLisa counterscreens to determine level of demethylase specificity; and against the TruHits counterscreen to eliminate non-specific inhibitory activity on the AlphaLISA detection method. Selective inhibitors identified from the primary and secondary screening are tested in cells using immunofluorescence to monitor global H3K4 tri-methylation as a measure of KDM5A/B inhibition. Early Translation Branch (ETB) National Center for Advancing Translational Sciences (NCATS), Rockville, MD National Institute of Health (NIH), Bethesda, Maryland [1] Sakurai, M et al. A miniaturized screen for inhibitors of Jumonji histone demethylases. Mol Biosyst. 2010 Feb;6(2):357-64. doi: 10.1039/b912993f. Epub 2009 Oct 8.
Materials: 1536-well Black, solid bottom, medium binding assay plate is purchased from Greiner Bio-one. The enzymes (KDM5B) and substrate (H3K4me3/2) are provided by the principal investigators. The buffer for this assay is composed of 50mM HEPES at pH 7.5 with 0.01% Tween-20. FDH coupled Demethylase qHTS protocol: Three microliter enzyme mix (buffer + 200nM KDM5BDeltaAP final concentration) is dispensed into the assay plate using the BioRAPTR Flying Reagent Dispenser (FRD; […]). Compound (at various final concentration) and control solution is pin transferred to the assay plate using the Kalypsys 1536-pin tool apparatus. The assay plate is incubated for 10 min at room temperature followed by addition of 1uL substrate mix (buffer + 100uM ascorbic acid, 50uM ferrous ammonium sulfate, 12.5uM H3K4Me3, 25uM a-ketoglutarate, 0.25 mM NAD+, 0.25 U/mL formaldehyde dehydrogenase using the FRD yielding a total reaction volume of 4 uL. Initial fluorescence (Read1) is detected using the PerkinElmer ViewLux plate reader equipped with 340 nm excitation and 450 nm emission filters. The final fluorescence (Read2) signal is obtained after 30 min of room temperature incubation. Delta RFU is calculated (Read2 - Read1) and is used to generated dose response curves.
Potency means the concentration at half of the fitted maximal effect.

Compound | Potency
CCCCN1C(=O)NC(c2ccc(OC)cc2)C2=C1COC2=O (stereo not given) | inactive
Cc1nn(-c2ccccc2)c(C)c1[C@@H]1C=C[C@@H](NC(=O)c2ccc3c(c2)OCO3)C1 | inactive
COc1cc(CNC(=O)Cc2ccc(OC)c(OC)c2)ccn1 | inactive
CC(=O)N1CC(CO)C2(CCN(C(=O)c3ccccc3Cl)CC2)C1 (stereo not given) | inactive
O=C(NC1CCN(c2cc(-c3cccs3)[nH]n2)C1)c1ccc(Br)cc1 (stereo not given) | 4.47 µM (active)
COc1ccc(CNC(=O)c2ccc3oc(C(C)C)nc3c2)cc1 | inactive
c1coc(-c2ccnc3nc(C4CC4)nn23)c1 | 28.2 µM (active)
O=C(NC1CCN(c2nc3ncccc3o2)CC1)c1ccc(Cl)nc1 | 25.1 µM (active)
COc1ccc(NC(=O)Cc2c(C)c3ccc(O)cc3oc2=O)cc1 | inactive
COc1ccc(-c2nc(CN3CCCC3c3nnc4ccccn34)co2)cc1 (stereo not given) | inactive
COC(=O)c1ccc(C(=O)OCc2nc(N)c3ccccc3n2)cc1 | inactive
CCCCc1nc(SCC(=O)Nc2nnc(C(C)C)s2)n[nH]1 | inactive
COc1ccc(C(=O)NCc2nnc3ccc(-c4ccc(C)cc4)nn23)cc1F | 28.2 µM (active)
Cc1ccc(F)cc1S(=O)(=O)N1CCC(c2nc3ccccc3s2)CC1 | inactive
Cc1ncc(CO)c2cc(-c3nc(-c4ccccc4F)no3)c(=O)oc12 | inactive
CC(C)c1ccc(/C=C/C(=O)NCCCN2CCOCC2)cc1 | inactive
O=C1NC2(CCN(C(=O)c3ccccc3)C2)COc2ccccc21 (stereo not given) | inactive
Cc1c(-c2ccccc2)oc2c(C(=O)N3CCN(C(=O)c4ccccc4)CC3)cccc2c1=O | inactive
CCc1nc2c(c(-c3ccc(Cl)cc3)n1)CCN([S+](=O)([O-])c1cccs1)CC2 | inactive
Cc1noc(-c2cccc(OC3CN(C(=O)NCCc4ccccc4)C3)c2)n1 | inactive
N#CC1(NC(=O)COC(=O)CCN=C2NS(=O)(=O)c3ccccc32)CCCCC1 | inactive
Cc1ccc2ncc([N+](=O)[O-])cc2c1 | inactive
CCNC(=O)c1noc(-c2ccc[nH]c2=O)n1 | inactive
COc1ccc(C)cc1CN1CCN(C(=O)Nc2cccc(C)c2)CC1 | inactive
Cc1ccnc(N2CC[C@@H]3[C@@H](CCC(=O)N3CCc3ccccn3)C2)n1 | 22.4 µM (active)
CC(C(=O)N1CCc2ccccc21)N(C)CC(=O)Nc1ccc(F)cc1 (stereo not given) | inactive
COc1ccc(-c2noc(-c3cccn3CC(=O)Nc3cc(Cl)ccc3OC)n2)cc1F | inactive

Compound | Potency
Fc1ccc(N2CCCN(CC3[C@H]4CNC[C@@H]34)CC2)cc1 (stereo not given in full) | inactive
CSc1ccc(CNC(=O)c2cc3c(N4CCCC4)nc(C)cn3n2)cc1 | 28.2 µM (active)
CCC1CCc2c(sc(NC(=O)C(CC)CC)c2C#N)C1 (stereo not given) | inactive
CCc1c(C)sc(NC(=O)c2cccc(Br)c2)c1C#N | inactive
O=C(NCc1ccccc1C(F)(F)F)c1cc2n(n1)CC(c1ccc3c(c1)OCO3)OC2 (stereo not given) | 31.6 µM (active)
Cc1cc(Cl)cc(SCC(=O)O)c1Cl | inactive
O=C(Nc1ccc(F)cc1)C1=C(N2CCCC2)c2ccccc2S1(=O)=O | inactive
COCCNC(=S)NC1CC(C)(C)NC(C)(C)C1 | inactive
O=C(NCc1ccc(F)cc1)c1nc(-c2ccccc2)c2ccccn12 | 28.2 µM (active)
COc1ccc(OC)c(NC(=O)Cn2ccc3ccc(Cl)cc32)c1 | inactive
Cn1cc(CC(=O)N2CCCc3ncc(C(=O)NCCOc4ccccc4)cc32)c2ccccc21 | inactive
N#Cc1c(N)n[nH]c1CCCNc1ncnc2c1oc1ccccc12 | inactive
COc1ccc(OC)c(C2C(C#N)=C(N)Oc3cc(O)ccc32)c1 (stereo not given) | inactive
CCCCCCCCOc1ccc(C(=O)c2ccccc2O)c(O)c1 | inactive
CCN1CCC(N(C(=O)c2cc3ccccc3n2C)C2CC2)CC1 | inactive
O=C(CSc1nnc(-c2ccccc2)c2ccccc12)c1ccc2c(c1)OCCCO2 | inactive
Cc1ccc(C(NC(=O)c2ccccc2Cl)C(Cl)(Cl)Cl)cc1 (stereo not given) | inactive
O=C(Nc1ccccc1)N1CCc2nc(-c3ccccc3)nc(-c3ccc(Cl)cc3)c2C1 | inactive
C=CCN(C)C(=O)[C@@H](C)C1CC[C@@]2(C)Cc3sc(Nc4c(Cl)cccc4Cl)nc3[C@@H](C)[C@@H]2[C@H]1O (stereo not given in full) | inactive
CCn1c(SCC(=O)NC2=NCCS2)nnc1C(C)NC(=O)c1ccccc1F (stereo not given) | inactive
COc1ccccc1C(=O)N1CCC2(CCC(=O)N(Cc3ccccc3)CC2)CC1 | inactive
Cc1cc(C)cc(C(=O)NCCC(=O)N2CCCC2)c1 | inactive
Cc1ccc(C2(O)CCN(C(=O)c3ccccc3-c3nn[nH]n3)CC2)nc1 | inactive
CONC(=O)Cc1ccc(OC)cc1 | inactive
COc1ccc(CNC(=O)CN(Cc2ccccc2Cl)C(=O)c2csnn2)cc1 | inactive
O=C(NCc1ccc(Cl)nc1)c1cn2c(n1)CN(C(=O)c1cccnc1)CC2 | inactive
CC1(C)CC(NC(=O)Nc2ccc(OC(F)(F)F)cc2)CC(C)(C)N1 | inactive

Compound | Potency
CCCn1c(NC(=O)CCOc2ccccc2)nc2ccccc21 | inactive
Cc1nn2c(c1-c1ccccc1N1CCCC1)N(C(=O)c1ccn(C)n1)CCC2 | 7.94 µM (active)
COc1cccc(C2Cn3nnc(-c4nc(-c5ccccc5F)no4)c3CO2)c1 (stereo not given) | inactive
CCOC(=O)C1CCN(C(=O)c2ccc(-c3ccc(N4CCCCCC4)nc3)cc2)CC1 | 15.8 µM (active)
CC1CCCN(CC(=O)Nc2oc3ccccc3c(=O)c2-c2ccc(F)cc2)C1 (stereo not given) | inactive
CN(C)c1ccc(C(=O)/C=C/c2ccncc2)cc1 | inactive
O=C(c1cnc[nH]1)N1C[C@@H](COCC2CC2)[C@H](c2ccccn2)C1 | inactive
CSc1ccc(CNC(=O)c2cc3c(s2)CCCC3)cc1 | inactive
Cn1c(=O)c2c(ncn2CCC(=O)Nc2ccc(F)cc2F)n(C)c1=O | inactive
CCOC(=O)c1ccc(NC(=O)Cn2c(=O)cc(C)c3c(C)nn(-c4cccc(F)c4)c32)cc1 | inactive
COc1ccccc1-c1cn(C)c(=O)n2cc(COc3ccc(C(=O)O)cc3)nc12 | inactive
N#Cc1cc2c(nc1N1CCN(C3CCCC3)C(CCO)C1)CCCC2 (stereo not given) | 28.2 µM (active)
O=[S+]([O-])(Nc1cccnc1)c1ccc2c(c1)OCCN(Cc1cscn1)C2 | 35.5 µM (active)
Cc1ccc2c(Cn3cc(S(=O)(=O)N(C)C)ccc3=O)cc(=O)oc2c1 | inactive
Cc1cn2nc(C(=O)NC3CCCC3)cc2c(N2CCSCC2)n1 | 28.2 µM (active)
Cc1cc(C)c(OCC(=O)Nc2ccc(NC(=O)c3ccco3)cc2)c(Br)c1 | inactive
CC(C)C(Nc1ccc([N+](=O)[O-])cn1)c1ccc(Cl)cc1 (stereo not given) | inactive
Cc1nc(CNC(=O)[C@H]2CCC[C@@H](O)C2)nc2c1CCCC2 | inactive
COC(=O)[C@@H]1CN(C(=O)c2cccnc2)CCN1C(C)=O | inactive
CC(Oc1ccc(Cl)cc1)c1nc(-c2ccc(Cl)cc2)no1 (stereo not given) | inactive
O=C(NC1CCCCC1)c1ccc(Cn2c(SCc3ccccc3)nc3cccnc32)cc1 | inactive
N#CC1=C(N)Oc2n[nH]c(-c3ccc4c(c3)OCO4)c2C1c1cccc(O)c1 (stereo not given) | inactive
CC(=O)Nc1cccc(-c2nnc3n2CCCC3)c1 | inactive
CCn1cc(C(=O)N2C[C@@H](COCC3CC3)[C@H](c3ccccn3)C2)cn1 | inactive
COP(=O)(OC)c1nc(-c2cccs2)oc1NCc1ccc(C)cc1 | inactive
Fc1ccc(-c2cc(NC3CCCC3)nc3[nH]ccc23)nc1 | 31.6 µM (active)
COc1cccc(CN2CCOC3CCN(C(=O)c4cccnc4)CC3C2=O)c1 (stereo not given) | inactive

Compound | Potency
Cc1cn2nc(C(=O)Nc3ccc(F)cc3F)cc2c(N(C)Cc2ccccc2)n1 | inactive
CN(CC(=O)N1CCCC1)c1nc(-c2cccs2)nc2ccccc12 | inactive
CC(=O)N1CCN(C(=O)CCC(=O)N2CCC(c3noc4cc(F)ccc34)CC2)CC1 | inactive
CN(C)C[C@@H]1CN(c2ncccn2)C[C@H]1NC(=O)Cc1ccccc1Cl | 22.4 µM (active)
COc1cccc(-c2ccnc3nc(Cc4cc(F)cc(F)c4)nn23)c1 | 25.1 µM (active)
Cn1cccc1CN1CCn2c(nn(-c3cccc(Cl)c3)c2=O)C1 | 63.1 µM (active)
Cc1ccc(S(=O)(=O)N(C)Cc2ccccc2C(F)(F)F)cc1 | inactive
O=C(NCc1ccc(Cl)nc1)c1ccn2cncc2c1 | inactive
Cc1cnc(CCNC(=O)c2ccco2)n1C1CCC1 | inactive
Cc1cc(C)cc(C(=O)NC2CCN(c3cnn(C)c(=O)c3)CC2)c1 | inactive
O=C(NC1CCN(c2cc(C(F)(F)F)ncn2)CC1)c1ccc(F)cc1 | inactive
O=C(CSc1nccn1Cc1ccc(F)cc1)NCc1ccccc1 | inactive
Cc1[nH]c2ccccc2c1C=O | inactive
O=C1CCC/C(=N/NC(=O)c2cc(-c3ccncc3)nc3ccccc23)C1 | inactive
CC1CCC(NC(=O)CCCc2ccccc2)CC1 (stereo not given) | inactive
CC(C)c1ccc(/C=C(/C#N)c2nc3ccccc3[nH]2)cc1 | inactive
CC(C)(C)Sc1ccc2nn(CC(=O)NCc3ccccc3Cl)c(=O)n2n1 | inactive
O=C(Cn1cnc2c(Cl)cc(Cl)cc2c1=O)N(C1CCCC1)C1CCS(=O)(=O)C1 (stereo not given) | inactive
O=[N+]([O-])c1cc(C(F)(F)F)ccc1NCCc1ccncc1 | inactive
CN(C)C(=O)NC1CCN(c2nc3ncccc3o2)CC1 | 31.6 µM (active)
CCOC(=O)c1ccc(NC(=O)CCn2ccn3nc4c(c3c2=O)CCCC4)cc1 | inactive
CC(=O)N1CCN(c2ccc3nnc(-c4ccc(C)cn4)n3n2)CC1 | inactive
COc1ccc(-c2cc3c(=O)n(CCNC(=O)c4ccc(OC)cc4OC)ccn3n2)cc1 | 35.5 µM (active)
CN(C)c1ccc(C(=O)N[C@H]2C[C@H]3C(=O)NC[C@@H](CCC(=O)N4CCCCC4)N3C2)cc1 | inactive
